Results filed as inconclusive are left out. Active and inactive are the calls of the source. Unless noted, calls come from the whole dose curve.
Assays:
[1] = Nuclear factor erythroid 2-related factor 2/antioxidant responsive element (Nrf2/ARE) small molecule agonists: qHTS cell viability counter screen in human keratinocytes (AID 1919968; active = well fitted curve in the direction sought with a large enough effect in the repeat runs; an effect the other way counts as inactive or inconclusive; note: nearly all actives have a fitted effect of over 55% in size)
Procedure, shortened: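 In human HaCaT keratinocytes stably expressing an ARE-driven luciferase, compound exposure lasted 23 h at 37 C under 5% CO2. Viable cells are quantified with a protease-based fluorogenic reagent (CellTiter-Fluor) read 1 h after addition.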

[2] = Nuclear factor erythroid 2-related factor 2/antioxidant responsive element (Nrf2/ARE) small molecule agonists: luciferase reporter gene qHTS assay in human keratinocytes (AID 1919969); note: nearly all actives have a fitted effect of over 35% in size
[3] = target: Gonadotropin-releasing hormone receptor (Homo sapiens) (UniProt P30968); test: Human gonadotropin-releasing hormone receptor (GnRHR) small molecule agonists, calcium flux assay in GnRHR-HEK293 cells (AID 1920063); note: nearly all actives have a fitted effect of over 35% in size
Procedure, shortened: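 Intracellular calcium rise is the read-out: engineered human GnRHR HEK293 cells, dye-loaded, are exposed to DMSO-dissolved compounds and fluorescence at Ex/Em 480/540 is tracked for 3 min.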

[4] = target: KiSS-1 receptor (Homo sapiens) (UniProt Q969F8); test: Human kisspeptin (KISS1R) small molecule agonists, calcium flux assay in KISS1R-HEK293 cells (AID 1920064; active = well fitted curve in the direction sought with a large enough effect in the repeat runs; an effect the other way counts as inactive or inconclusive)
Procedure, shortened: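 Concentration-response testing used 15 concentrations in triplicate on human KISS1R-expressing HEK293 cells. Calcium-dependent fluorescence (Ex/Em 480/540) was followed kinetically for 3 min after compound transfer.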

[5] = G protein-coupled receptor (GPCR) small molecule agonists, calcium flux assay: HEK293 wild type cell line counter screen (AID 1920065)
Procedure, shortened: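 Fluorescence intensity signals activation. After overnight (18 h) culture and a 1 h calcium dye load at 37 C, compounds are added by pin tool and the plate read at 480/540 nm for 3 min in 1 s steps.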

[6] = p53 small molecule agonists, cell-based qHTS assay with human liver microsomes (AID 1963577);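 note: p53 response element beta-lactamase reporter cells with liver microsomes plus NADPH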
Procedure, shortened: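 HLM-supplemented p53RE-bla reporter assay: 16 h compound exposure at 37 C, microsomes and NADPH each 0.5 mg/mL final, read by fluorescence intensity.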

[7] = p53 small molecule agonists, cell-based qHTS assay with rat liver microsomes (AID 1963578)
Procedure, shortened: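 Quantitative HTS of the Tox21 10K library: p53RE-bla cells, rat liver microsomes plus NADPH at 0.5 mg/mL final each, 16 h at 37 C, beta-lactamase fluorescence detection.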

[8] = p53 small molecule agonists, cell-based qHTS assay with human liver microsomes: qHTS cell viability counter screen (AID 1963579); note: nearly all actives have a fitted effect of over 45% in size
Procedure, shortened: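 Viability of p53RE-bla cells is measured as CellTiter-Glo luminescence following a 16 h, 37 C incubation with compound, liver microsomes from human donors and NADPH.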

[9] = p53 small molecule agonists, cell-based qHTS assay with rat liver microsomes: qHTS cell viability counter screen (AID 1963580); note: nearly all actives have a fitted effect of over 45% in size
Procedure, shortened: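 Cytotoxicity counter screen: intracellular ATP measured by CellTiter-Glo luminescence in the same wells as the beta-lactamase reporter read, on HCT-116 p53RE-bla cells exposed 16 h at 37 C to compounds with rat liver microsomes and NADPH, each 0.5 mg/mL final.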

[10] = p53 small molecule agonists, cell-based qHTS assay: qHTS cell viability counter screen (AID 1963581); note: nearly all actives have a fitted effect of over 45% in size
Procedure, shortened: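 Luminescence from CellTiter-Glo, reflecting ATP content, serves as the cytotoxicity measure; it is taken after the 2 h reporter substrate step in HCT-116 p53RE-bla cells dosed for 16 h at 37 C.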

[11] = p53 small molecule agonists, cell-based qHTS assay (AID 1963582; active = well fitted activation curve with a large enough effect in the signal ratio in the repeat runs, not every such curve was filed as active; the % refers to the signal ratio)
Procedure, shortened: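 After plating, p53RE-bla cells sat 5 h in the incubator; compounds or DMSO vehicle were pinned in; a 16 h incubation at 37 C followed; FRET substrate was added and, 2 h later at RT, fluorescence was measured.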

[12] = target: 5-hydroxytryptamine receptor 2A (Homo sapiens) (UniProt P28223); test: 5-hydroxytryptamine receptor 2A (HTR2A) small molecule antagonists, cell-based qHTS assay (AID 1963586); note: nearly all actives have a fitted effect of over 45% in size
Procedure, shortened: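 CHO cells stably expressing human HTR2A were plated for 18 h at 37 C, then loaded with calcium dye for 1 h. Compounds were preincubated 5 min at room temperature before DOI (4 nM solution) was added. Kinetic fluorescence was read for 3 min.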

[13] = target: Muscarinic acetylcholine receptor M1 (Homo sapiens) (UniProt P11229); test: Cholinergic receptor muscarinic 1 (CHRM1) small molecule antagonists, cell-based qHTS assay (AID 1963588); note: nearly all actives have a fitted effect of over 40% in size
Procedure, shortened: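 Compounds were tested at 15 concentrations in three independent runs. Dye-loaded CHRM1-CHO cells were exposed 5 min at room temperature before stimulation by acetylcholine added at 50nM. Intracellular calcium was read kinetically on FDSS for 3 min.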

[14] = cAMP Responsive Elements (CRE) small molecule antagonists, cell-based qHTS assay (AID 1963591; active = well fitted inhibition curve with a large enough effect in the signal ratio in the repeat runs, not every such curve was filed as active; the % refers to the signal ratio)
Procedure, shortened: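 Stimulation used NKH477 at a final 0.25 uM for 3 h in compound-treated CRE-bla HEK293T cells, seeded 18 h beforehand. Reporter activity was measured with LiveBLAzer B/G FRET substrate after 2 h at room temperature.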

[15] = target: Beta-2 adrenergic receptor (Homo sapiens) (UniProt P07550); test: Adrenergic beta2 receptor (ADRB2) small molecule antagonists, cell-based qHTS assay (AID 1963592); note: series mostly up to about 92 µM; nearly all actives have a fitted effect of over 50% in size
Procedure, shortened: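 Assay format: CHO-ADRB2 cells, 18-20hr seeding at 37C/5% CO2, then compound plus 1nM isoproterenol agonist mix for 0.5hr RT. Homogeneous time-resolved fluorescence cAMP detection after 1hr, expressed as 665/615 nm ratio.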

[16] = target: D(2) dopamine receptor (Homo sapiens) (UniProt P14416); test: Dopamine D2 receptor (DRD2) small molecule agonists, cell-based qHTS assay (AID 1963594); note: nearly all actives have a fitted effect of over 35% in size
Procedure, shortened: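 HEK293 cells stably expressing human DRD2, pre-treated with PDE inhibitor Ro20-1724 (0.1 mM final) and compound 10 min at room temperature, then stimulated with NKH477 (200nM […]) for 30 min. cAMP read by HTRF (665/620 nm).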

[17] = target: D(2) dopamine receptor (Homo sapiens) (UniProt P14416); test: Dopamine D2 receptor (DRD2) small molecule antagonists, cell-based qHTS assay (AID 1963595; active = well fitted inhibition curve with a large enough effect in the signal ratio in the repeat runs, with a control signal flat; the % refers to the signal ratio; note: potency is the fitted concentration of half-maximal effect)
Procedure, shortened: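 Antagonism was scored as restored cAMP in HEK293-DRD2 cells. These cells were stimulated with 200 nM NKH477 and 12 nM quinpirole for 30 min at room temperature, in the presence of 0.1 mM Ro20-1724.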

[18] = target: Muscarinic acetylcholine receptor M1 (Homo sapiens) (UniProt P11229); test: Cholinergic receptor muscarinic 1 (CHRM1) small molecule agonists, cell-based qHTS assay (AID 1963589); note: nearly all actives have a fitted effect of over 35% in size
Procedure, shortened: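 Fluorescent calcium dye reports M1 activation in stably transfected CHO cells. Compounds, 15 concentrations, added after 1 h dye loading at 37 C; kinetic reading at 1 sec intervals.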

[19] = cAMP Responsive Elements (CRE) small molecule agonists, cell-based qHTS assay (AID 1963590)
Procedure, shortened: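 Compound exposure lasted 3 h at 37 C/5% CO2 in CRE-bla HEK 293T cells grown in assay medium with 10% dialyzed FBS and 25 mM HEPES. Reporter signal came from LiveBLAzer B/G FRET substrate, 2 h, room temperature.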

[20] = target: 5-hydroxytryptamine receptor 2A (Homo sapiens) (UniProt P28223); test: 5-hydroxytryptamine receptor 2A (HTR2A) small molecule agonists, cell-based qHTS assay (AID 1963587); note: nearly all actives have a fitted effect of over 30% in size
Procedure, shortened: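 CHO cells stably expressing human HTR2A, plated 18 h, loaded with calcium dye 1 h at 37 C. Agonist mode: compounds added and intracellular calcium fluorescence recorded kinetically for 2 min at 1 sec intervals.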

Measured: Potency

Chain of 5-hydroxytryptamine receptor 2A (Homo sapiens) (P28223 whole entry, looked up): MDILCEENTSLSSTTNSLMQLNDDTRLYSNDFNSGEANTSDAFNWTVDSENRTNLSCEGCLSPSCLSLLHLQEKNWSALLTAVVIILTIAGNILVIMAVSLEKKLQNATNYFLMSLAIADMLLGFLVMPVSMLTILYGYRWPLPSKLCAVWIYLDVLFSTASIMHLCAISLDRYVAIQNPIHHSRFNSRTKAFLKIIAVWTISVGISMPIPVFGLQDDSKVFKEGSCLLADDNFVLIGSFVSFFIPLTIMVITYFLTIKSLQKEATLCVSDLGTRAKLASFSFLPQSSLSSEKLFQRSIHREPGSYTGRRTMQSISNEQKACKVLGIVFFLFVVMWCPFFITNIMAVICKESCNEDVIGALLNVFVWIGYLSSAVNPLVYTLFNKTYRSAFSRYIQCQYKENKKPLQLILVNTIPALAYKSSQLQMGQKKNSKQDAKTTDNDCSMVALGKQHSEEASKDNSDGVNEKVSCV
Chain of Beta-2 adrenergic receptor (Homo sapiens) (P07550 whole entry, looked up): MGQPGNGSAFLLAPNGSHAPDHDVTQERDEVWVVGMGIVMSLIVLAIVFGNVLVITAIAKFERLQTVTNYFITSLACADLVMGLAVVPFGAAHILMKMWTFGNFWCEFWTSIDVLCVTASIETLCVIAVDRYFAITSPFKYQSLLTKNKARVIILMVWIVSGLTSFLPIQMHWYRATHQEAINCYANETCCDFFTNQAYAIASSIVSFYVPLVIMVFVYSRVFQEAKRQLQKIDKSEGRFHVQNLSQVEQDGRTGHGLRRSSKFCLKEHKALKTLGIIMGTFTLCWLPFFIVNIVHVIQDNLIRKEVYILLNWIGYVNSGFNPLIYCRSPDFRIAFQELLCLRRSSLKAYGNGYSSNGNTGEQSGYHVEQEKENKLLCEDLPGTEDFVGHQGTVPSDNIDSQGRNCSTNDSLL
Chain of KiSS-1 receptor (Homo sapiens) (Q969F8 whole entry, looked up): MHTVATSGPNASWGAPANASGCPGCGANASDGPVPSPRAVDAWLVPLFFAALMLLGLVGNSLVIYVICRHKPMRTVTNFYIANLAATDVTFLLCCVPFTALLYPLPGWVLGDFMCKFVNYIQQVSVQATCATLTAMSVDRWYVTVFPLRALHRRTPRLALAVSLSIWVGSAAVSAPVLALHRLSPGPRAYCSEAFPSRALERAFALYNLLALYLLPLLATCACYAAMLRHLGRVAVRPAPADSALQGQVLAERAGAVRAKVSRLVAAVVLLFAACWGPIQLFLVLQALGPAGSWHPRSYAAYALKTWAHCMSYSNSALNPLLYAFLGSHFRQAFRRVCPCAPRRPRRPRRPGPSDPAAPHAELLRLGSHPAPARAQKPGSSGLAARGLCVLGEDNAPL
Chain of D(2) dopamine receptor (Homo sapiens) (P14416 whole entry, looked up): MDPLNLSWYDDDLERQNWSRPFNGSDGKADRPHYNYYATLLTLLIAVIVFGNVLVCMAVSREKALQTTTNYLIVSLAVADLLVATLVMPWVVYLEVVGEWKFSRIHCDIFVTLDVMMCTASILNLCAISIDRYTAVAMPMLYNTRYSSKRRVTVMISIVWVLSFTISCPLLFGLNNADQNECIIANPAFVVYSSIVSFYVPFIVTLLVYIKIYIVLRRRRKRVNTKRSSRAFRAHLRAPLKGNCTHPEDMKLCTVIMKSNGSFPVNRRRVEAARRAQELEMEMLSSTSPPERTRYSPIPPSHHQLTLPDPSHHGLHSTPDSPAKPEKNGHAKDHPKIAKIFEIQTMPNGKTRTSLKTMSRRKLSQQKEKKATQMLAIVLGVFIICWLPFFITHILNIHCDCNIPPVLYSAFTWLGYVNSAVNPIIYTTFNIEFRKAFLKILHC
Chain of Muscarinic acetylcholine receptor M1 (Homo sapiens) (P11229 whole entry, looked up): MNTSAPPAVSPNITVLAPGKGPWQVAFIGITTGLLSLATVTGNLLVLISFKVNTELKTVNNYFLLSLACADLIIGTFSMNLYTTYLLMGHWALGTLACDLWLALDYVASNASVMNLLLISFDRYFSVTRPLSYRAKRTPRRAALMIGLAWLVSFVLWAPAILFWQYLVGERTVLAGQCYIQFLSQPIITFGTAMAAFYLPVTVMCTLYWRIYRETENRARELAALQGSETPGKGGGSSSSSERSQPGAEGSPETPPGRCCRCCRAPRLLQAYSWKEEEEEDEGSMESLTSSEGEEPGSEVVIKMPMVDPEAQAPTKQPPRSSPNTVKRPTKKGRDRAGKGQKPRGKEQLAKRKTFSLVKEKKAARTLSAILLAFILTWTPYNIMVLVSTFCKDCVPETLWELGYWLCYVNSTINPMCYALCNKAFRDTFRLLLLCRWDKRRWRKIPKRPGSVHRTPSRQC
Chain of Gonadotropin-releasing hormone receptor (Homo sapiens) (P30968 whole entry, looked up): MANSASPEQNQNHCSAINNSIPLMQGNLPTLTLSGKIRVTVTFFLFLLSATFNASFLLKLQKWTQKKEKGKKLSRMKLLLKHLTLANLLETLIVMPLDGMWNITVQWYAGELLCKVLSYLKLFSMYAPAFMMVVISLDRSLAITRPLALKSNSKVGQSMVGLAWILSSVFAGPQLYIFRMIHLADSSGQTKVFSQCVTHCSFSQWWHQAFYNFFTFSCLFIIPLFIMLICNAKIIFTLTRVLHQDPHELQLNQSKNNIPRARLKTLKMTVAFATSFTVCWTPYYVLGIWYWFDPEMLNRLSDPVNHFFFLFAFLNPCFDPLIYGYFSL

CC(C)CC(O)CC(C)C
not listed: [18] | [19] | [20]
inactive: all other assays above

Nc1cccc2c1CN(C1CCC(=O)NC1=O)C2=O (stereo not drawn)
not listed: [20]
inactive: all other assays above

CC(C)c1cccc(C(C)C)c1N
not listed: [12]
inactive: all other assays above

COc1cc(N)c(Cl)cc1C(=O)NC1CCN(Cc2ccccc2)CC1
active: [17] 29.8 nM
not listed: [12]
inactive: all other assays above

C/C=C(\C)C(=O)OCc1ccccc1
not listed: [20]
inactive: all other assays above
